Laboratory results reported in the supplement of paper PMC10849652.
Targets with a hit are over-represented here; the source holds about 7,900 in all. About 0.6% of all pairs of compound and target were hits.

Each target was assayed with C1COCCN1CCN2C3=CC=CC=C3N=C2NC(=O)C4=CC(=CC=C4)[N+](=O)[O-] [IRAK-1-4 Inhibitor I] (assay: log2 fold change, soluble protein after heating vs DMSO (PISA); higher = thermal stabilisation; K562 cells, 10 uM, 30 min; active = over 0.2 and 3.5 SD of the protein, either way, in both replicates (recomputed)).
In short: (§1)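 Values are thermal stability changes relative to control samples and are taken from duplicates. They are stated as log2 fold changes. Before quantification by TMTpro 16plex LC-MS/MS with equalised channel sums, K562 cells at 2×10^6 cells/mL were treated with 10 μM compound for 30 min, heated in aliquots for 3 min across 48°C-58°C, pooled, extracted in PBS with 0.5% NP-40 at 4°C, and centrifuged at 21,000xg for 90 min to give the soluble supernatant.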

UniProt Q02790, sequence (Q02790 whole entry, looked up): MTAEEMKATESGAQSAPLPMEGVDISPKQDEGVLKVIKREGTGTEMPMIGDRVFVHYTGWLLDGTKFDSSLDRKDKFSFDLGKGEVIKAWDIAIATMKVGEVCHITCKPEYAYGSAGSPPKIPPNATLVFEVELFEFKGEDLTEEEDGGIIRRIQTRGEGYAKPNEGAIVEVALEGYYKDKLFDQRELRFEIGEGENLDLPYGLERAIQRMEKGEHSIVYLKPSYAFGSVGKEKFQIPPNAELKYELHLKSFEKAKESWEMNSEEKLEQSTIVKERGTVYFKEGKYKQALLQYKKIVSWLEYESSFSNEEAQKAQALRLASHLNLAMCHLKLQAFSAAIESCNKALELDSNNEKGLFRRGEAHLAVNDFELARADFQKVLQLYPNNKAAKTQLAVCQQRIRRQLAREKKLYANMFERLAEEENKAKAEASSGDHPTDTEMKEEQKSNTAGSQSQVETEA
UniProt O15228, sequence (O15228 whole entry, looked up): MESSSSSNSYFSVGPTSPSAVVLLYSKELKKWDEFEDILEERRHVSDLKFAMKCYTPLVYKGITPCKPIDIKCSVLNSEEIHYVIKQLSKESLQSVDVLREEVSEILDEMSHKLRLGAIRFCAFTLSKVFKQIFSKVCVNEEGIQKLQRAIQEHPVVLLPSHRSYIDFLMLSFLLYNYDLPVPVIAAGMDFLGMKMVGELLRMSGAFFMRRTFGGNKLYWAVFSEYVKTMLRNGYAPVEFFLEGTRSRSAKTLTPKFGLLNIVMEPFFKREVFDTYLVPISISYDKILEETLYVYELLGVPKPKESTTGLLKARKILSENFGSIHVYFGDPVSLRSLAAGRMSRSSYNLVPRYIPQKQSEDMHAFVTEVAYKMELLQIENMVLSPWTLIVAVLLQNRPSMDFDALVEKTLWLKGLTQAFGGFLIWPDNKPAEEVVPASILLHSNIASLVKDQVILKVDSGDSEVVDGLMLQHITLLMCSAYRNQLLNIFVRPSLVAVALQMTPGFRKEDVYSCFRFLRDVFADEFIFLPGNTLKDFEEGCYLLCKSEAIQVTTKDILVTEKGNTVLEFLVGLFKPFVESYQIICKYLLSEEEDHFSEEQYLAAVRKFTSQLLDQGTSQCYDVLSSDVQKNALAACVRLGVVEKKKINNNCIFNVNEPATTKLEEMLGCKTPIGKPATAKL
UniProt Q10472, sequence (Q10472 whole entry, looked up): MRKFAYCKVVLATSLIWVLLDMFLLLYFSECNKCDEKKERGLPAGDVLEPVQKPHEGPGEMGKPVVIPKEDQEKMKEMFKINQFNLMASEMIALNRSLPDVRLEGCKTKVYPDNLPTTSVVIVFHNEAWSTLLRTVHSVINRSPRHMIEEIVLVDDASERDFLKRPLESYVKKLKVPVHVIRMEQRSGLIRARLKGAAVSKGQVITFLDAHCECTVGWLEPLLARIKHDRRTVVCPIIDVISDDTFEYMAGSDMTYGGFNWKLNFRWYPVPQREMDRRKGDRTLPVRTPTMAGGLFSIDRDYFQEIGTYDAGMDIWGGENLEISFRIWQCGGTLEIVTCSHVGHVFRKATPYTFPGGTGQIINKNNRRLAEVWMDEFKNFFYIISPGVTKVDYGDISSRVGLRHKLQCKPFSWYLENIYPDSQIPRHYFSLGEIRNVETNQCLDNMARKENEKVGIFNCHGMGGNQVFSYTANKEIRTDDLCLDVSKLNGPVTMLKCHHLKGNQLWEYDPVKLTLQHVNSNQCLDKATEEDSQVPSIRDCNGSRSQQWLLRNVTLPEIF
UniProt P06865, sequence (P06865 whole entry, looked up): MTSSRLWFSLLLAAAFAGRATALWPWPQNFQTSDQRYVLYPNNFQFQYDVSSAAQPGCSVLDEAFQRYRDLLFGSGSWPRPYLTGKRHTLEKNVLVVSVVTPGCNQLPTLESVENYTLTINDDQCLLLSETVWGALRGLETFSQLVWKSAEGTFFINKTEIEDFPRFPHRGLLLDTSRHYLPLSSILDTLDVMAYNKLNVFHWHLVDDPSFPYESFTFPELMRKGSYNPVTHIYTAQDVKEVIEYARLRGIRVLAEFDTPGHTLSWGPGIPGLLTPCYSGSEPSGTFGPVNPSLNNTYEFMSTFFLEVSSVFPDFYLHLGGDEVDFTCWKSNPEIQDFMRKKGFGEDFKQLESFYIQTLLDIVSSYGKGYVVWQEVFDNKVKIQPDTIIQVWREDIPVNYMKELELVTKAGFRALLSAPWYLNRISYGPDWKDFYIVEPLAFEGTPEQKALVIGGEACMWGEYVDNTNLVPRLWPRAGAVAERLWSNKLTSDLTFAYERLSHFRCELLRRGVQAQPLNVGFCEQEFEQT
UniProt P07910, sequence (P07910 whole entry, looked up): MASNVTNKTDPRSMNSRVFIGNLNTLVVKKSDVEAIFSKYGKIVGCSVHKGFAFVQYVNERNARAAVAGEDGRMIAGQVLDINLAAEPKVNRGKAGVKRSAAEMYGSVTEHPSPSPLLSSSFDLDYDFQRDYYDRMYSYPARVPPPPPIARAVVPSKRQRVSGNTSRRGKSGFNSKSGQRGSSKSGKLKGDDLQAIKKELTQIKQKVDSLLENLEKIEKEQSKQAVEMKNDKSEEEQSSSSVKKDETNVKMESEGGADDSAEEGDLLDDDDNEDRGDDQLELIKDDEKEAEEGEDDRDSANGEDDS
UniProt Q14C86, sequence (Q14C86 whole entry, looked up): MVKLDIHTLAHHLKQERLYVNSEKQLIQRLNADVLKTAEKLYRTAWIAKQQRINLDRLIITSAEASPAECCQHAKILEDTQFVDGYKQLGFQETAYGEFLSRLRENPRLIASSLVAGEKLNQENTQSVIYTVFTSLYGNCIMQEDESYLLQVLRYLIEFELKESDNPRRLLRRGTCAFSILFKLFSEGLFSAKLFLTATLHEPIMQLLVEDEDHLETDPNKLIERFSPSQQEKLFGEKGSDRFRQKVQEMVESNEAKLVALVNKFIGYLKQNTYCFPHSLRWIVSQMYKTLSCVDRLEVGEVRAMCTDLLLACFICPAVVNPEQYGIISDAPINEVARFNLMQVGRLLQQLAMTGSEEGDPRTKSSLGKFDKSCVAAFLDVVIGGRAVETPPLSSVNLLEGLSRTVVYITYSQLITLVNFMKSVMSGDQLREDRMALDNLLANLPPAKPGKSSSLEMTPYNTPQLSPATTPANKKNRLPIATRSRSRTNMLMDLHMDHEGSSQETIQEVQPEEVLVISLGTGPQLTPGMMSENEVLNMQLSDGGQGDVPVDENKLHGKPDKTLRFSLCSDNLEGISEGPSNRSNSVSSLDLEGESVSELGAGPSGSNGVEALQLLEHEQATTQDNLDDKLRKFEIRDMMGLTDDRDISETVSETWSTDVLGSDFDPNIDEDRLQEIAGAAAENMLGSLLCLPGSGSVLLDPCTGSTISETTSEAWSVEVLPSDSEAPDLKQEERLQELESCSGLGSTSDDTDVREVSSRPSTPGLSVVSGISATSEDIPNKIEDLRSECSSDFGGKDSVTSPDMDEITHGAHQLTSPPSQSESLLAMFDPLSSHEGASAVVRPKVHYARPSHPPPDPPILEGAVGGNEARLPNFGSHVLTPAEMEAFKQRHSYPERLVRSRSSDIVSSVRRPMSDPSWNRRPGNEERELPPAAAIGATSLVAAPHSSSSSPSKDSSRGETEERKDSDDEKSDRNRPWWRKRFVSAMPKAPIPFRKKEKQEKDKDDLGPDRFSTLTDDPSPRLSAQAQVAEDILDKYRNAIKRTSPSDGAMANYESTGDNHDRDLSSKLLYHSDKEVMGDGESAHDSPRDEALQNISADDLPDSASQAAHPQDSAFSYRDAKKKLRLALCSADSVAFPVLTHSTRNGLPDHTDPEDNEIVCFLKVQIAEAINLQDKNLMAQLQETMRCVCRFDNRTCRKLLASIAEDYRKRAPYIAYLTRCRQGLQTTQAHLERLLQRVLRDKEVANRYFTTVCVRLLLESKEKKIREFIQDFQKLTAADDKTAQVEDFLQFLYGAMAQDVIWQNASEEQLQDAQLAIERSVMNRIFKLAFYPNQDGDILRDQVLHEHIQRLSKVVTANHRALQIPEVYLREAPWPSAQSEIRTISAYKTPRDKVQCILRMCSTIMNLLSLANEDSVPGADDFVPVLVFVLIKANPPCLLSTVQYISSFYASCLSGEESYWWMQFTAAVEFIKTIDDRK
UniProt P23327, sequence (P23327 whole entry, looked up): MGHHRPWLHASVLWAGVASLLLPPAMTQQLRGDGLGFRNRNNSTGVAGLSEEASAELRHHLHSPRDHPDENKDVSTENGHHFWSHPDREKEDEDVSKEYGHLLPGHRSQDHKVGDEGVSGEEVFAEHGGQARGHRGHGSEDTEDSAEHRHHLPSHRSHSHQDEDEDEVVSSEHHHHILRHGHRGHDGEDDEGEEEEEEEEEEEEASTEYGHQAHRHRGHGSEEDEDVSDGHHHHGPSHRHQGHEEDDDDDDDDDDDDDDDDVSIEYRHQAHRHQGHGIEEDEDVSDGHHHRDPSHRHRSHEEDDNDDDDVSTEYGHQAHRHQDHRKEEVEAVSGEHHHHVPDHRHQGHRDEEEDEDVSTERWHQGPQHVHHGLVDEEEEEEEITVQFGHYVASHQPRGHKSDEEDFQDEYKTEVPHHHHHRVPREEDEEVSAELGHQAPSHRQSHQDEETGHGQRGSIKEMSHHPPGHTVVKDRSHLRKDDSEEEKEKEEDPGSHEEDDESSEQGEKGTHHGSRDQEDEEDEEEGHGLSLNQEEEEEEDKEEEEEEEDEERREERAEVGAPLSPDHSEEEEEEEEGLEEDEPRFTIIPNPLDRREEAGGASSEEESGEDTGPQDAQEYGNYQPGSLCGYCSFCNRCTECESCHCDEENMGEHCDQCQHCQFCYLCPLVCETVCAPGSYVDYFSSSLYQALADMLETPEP
UniProt O15347, sequence (O15347 whole entry, looked up): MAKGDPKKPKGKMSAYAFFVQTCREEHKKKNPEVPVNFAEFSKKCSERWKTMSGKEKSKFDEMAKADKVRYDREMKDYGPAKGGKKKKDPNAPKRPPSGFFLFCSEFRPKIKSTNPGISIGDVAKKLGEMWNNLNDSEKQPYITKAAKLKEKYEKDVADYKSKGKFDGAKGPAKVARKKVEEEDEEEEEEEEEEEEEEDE
UniProt P52657, sequence (P52657 whole entry, looked up): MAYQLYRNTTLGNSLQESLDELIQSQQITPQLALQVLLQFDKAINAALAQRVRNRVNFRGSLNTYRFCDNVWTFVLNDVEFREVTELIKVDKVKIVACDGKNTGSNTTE

log2 fold change, inactive:
GNB2 (UniProt P62879) -0.021
GTF2B (UniProt Q00403) -0.063
GTF2E1 (UniProt P29083) -0.048
GPX4 (UniProt P36969) -0.026
HMGB3 (UniProt O15347) 0.071
GAPVD1 isoform 6 (UniProt Q14C86) -0.044
FNTB (UniProt P49356) 0.017
FKBP4 (UniProt Q02790) 0
IFRD1 (UniProt O00458) 0.033
IFT80 isoform 3 (UniProt Q9P2H3) 0.03
IFI30 (UniProt P13284) 0.157
GALNT1 (UniProt Q10472) -0.106
FUBP3 (UniProt Q96I24) -0.002
ICMT (UniProt O60725) 0.039
GCC2 (UniProt Q8IWJ2) -0.046
HIC2 (UniProt Q96JB3) -0.073
HRC (UniProt P23327) 0.002
HSD17B12 (UniProt Q53GQ0) -0.01
HMGCR isoform 3 (UniProt P04035) 0.037
GOLPH3 (UniProt Q9H4A6) 0.033
GEMIN5 (UniProt Q8TEQ6) -0.037
FUCA2 (UniProt Q9BTY2) -0.078
HNRNPH1 (UniProt P31943) -0.032
GNPAT (UniProt O15228) 0.026
GOPC (UniProt Q9HD26) -0.119
HPCAL1 (UniProt P37235) 0.02
GTF2A2 (UniProt P52657) 0.013
GSK3A (UniProt P49840) 0.099
HBQ1 (UniProt P09105) 0.003
HOOK3 (UniProt Q86VS8) 0.003
HEXA (UniProt P06865) 0.013
GGA2 (UniProt Q9UJY4) 0.007
HNRNPC isoform 2 (UniProt P07910) -0.332
H2AFX (UniProt P16104) -0.049
HDDC2 (UniProt Q7Z4H3) 0.04

What follows are targets tested with C=CC(=O)N1CCC[C@@H](n2nc(-c3ccc(Oc4ccccc4)cc3)c3c(N)ncnc32)C1 [ibrutinib] in the same assay as above.
In short: as §1

log2 fold change, inactive:
GNB2 (UniProt P62879) 0.003
GTF2B (UniProt Q00403) -0.064
GTF2E1 (UniProt P29083) -0.06
GPX4 (UniProt P36969) 0.065
HMGB3 (UniProt O15347) 0.038
GAPVD1 isoform 6 (UniProt Q14C86) -0.087
FNTB (UniProt P49356) 0.309
FKBP4 (UniProt Q02790) -0.005
IFRD1 (UniProt O00458) 0.058
IFT80 isoform 3 (UniProt Q9P2H3) 0.099
IFI30 (UniProt P13284) 0.049
GALNT1 (UniProt Q10472) 0.023
FUBP3 (UniProt Q96I24) -0.002
ICMT (UniProt O60725) 0.182
GCC2 (UniProt Q8IWJ2) -0.023
HIC2 (UniProt Q96JB3) 0.123
HRC (UniProt P23327) 0.003
HSD17B12 (UniProt Q53GQ0) 0.038
HMGCR isoform 3 (UniProt P04035) -0.001
GOLPH3 (UniProt Q9H4A6) -0.035
GEMIN5 (UniProt Q8TEQ6) -0.014
FUCA2 (UniProt Q9BTY2) 0.043
HNRNPH1 (UniProt P31943) 0.048
GNPAT (UniProt O15228) -0.007
GOPC (UniProt Q9HD26) -0.104
HPCAL1 (UniProt P37235) -0.015
GTF2A2 (UniProt P52657) -0.028
GSK3A (UniProt P49840) 0.011
HBQ1 (UniProt P09105) 0.016
HOOK3 (UniProt Q86VS8) -0.057
HEXA (UniProt P06865) 0.004
GGA2 (UniProt Q9UJY4) -0.05
HNRNPC isoform 2 (UniProt P07910) 0.043
H2AFX (UniProt P16104) 0.077
HDDC2 (UniProt Q7Z4H3) 0
